# Inconclusive results are not listed. Values without a mark were called inactive.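 Rule for the calls: active = viability at or below 27.92% in each of two runs, the all-compound median minus 4 SD; inconclusive = no clear call, values can overlap the other calls; inactive = the rest.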
# Assay: growth suppression of PTEN-deleted HCT116, pilot screen, cell-based, HCT116 clonal line, CellTiter-Glo (AID 824);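 note: 0% = 20 µM Hyamine control and 100% = vehicle cell control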
# Details: 60 h, at 10 µM, stronger effect = lower value
row,Structure (SMILES),viability [%]
1,COc1ccc(-c2noc(-c3ccccc3F)n2)cc1,83.1
2,CCOC(=O)N1CCN(C(=O)C(C)(C)Oc2ccc(Cl)cc2)CC1,96.1
3,CCOc1ccc(C2CC(c3ccc(CC)cc3)Nc3nc(N)nn32)cc1 (configuration not stated),90.2
4,O=C(Cn1cc2c(n1)CCCCC2)NCc1ccccn1,90.8
5,O=C(Nc1ccc(Cl)cn1)c1cccc(F)c1,33.9
6,CCCn1c(C(O)c2ccc3c(c2)OCO3)nc2ccccc21 (configuration not stated),102
7,COc1ccc(-n2nc3c(c2NC(=O)c2ccc(Br)cc2)CS(=O)C3)cc1 (configuration not stated),91.5
8,CC1CCCCN1c1nnc(NC(=O)Cn2c(=O)oc3ccccc32)s1 (configuration not stated),97.8
9,Cc1ncc(CO)c2cc(S(=O)(=O)c3ccc(F)cc3)c(=O)oc12,96.7
10,COc1ccc(C/C(N)=N/n2cnnc2)cc1,106
11,Cc1cc(C)cc(N(CC(=O)N2CCN(Cc3ccccc3)CC2)S(=O)(=O)c2c(C)noc2C)c1,96.9
12,COc1ccccc1NC(=O)Cn1cnc2c(oc3ccccc32)c1=O,100
13,O=C1CCCC2=C1C1(O)C(=O)c3ccccc3C1(O)O2 (configuration not stated),88.7
14,Cc1cc(C)c(NC(=O)C(C)(C)C)c(Cl)c1,86.2
15,Cc1c(NC(=O)Oc2ccccc2)sc(=S)n1C,98.2
16,O=C(c1ccc(CN2CCOCC2)cc1)N1CCN(Cc2ccccc2)CC1,97.9
17,Cc1cccc(N(C)c2cc(C)nc3ncnn23)c1,99.6

# From PubChem BioAssay
